# Measurements from ChEMBL document CHEMBL2218924, “A broad activity screen in support of a chemogenomic map for kinase signalling research and drug discovery” (Biochem J, 2013).
# Legend:
# [1] = target: T1, Ephrin type-A receptor 3 (Homo sapiens) (UniProt P29320); conditions: at 10 µM
# T1 sequence (whole entry): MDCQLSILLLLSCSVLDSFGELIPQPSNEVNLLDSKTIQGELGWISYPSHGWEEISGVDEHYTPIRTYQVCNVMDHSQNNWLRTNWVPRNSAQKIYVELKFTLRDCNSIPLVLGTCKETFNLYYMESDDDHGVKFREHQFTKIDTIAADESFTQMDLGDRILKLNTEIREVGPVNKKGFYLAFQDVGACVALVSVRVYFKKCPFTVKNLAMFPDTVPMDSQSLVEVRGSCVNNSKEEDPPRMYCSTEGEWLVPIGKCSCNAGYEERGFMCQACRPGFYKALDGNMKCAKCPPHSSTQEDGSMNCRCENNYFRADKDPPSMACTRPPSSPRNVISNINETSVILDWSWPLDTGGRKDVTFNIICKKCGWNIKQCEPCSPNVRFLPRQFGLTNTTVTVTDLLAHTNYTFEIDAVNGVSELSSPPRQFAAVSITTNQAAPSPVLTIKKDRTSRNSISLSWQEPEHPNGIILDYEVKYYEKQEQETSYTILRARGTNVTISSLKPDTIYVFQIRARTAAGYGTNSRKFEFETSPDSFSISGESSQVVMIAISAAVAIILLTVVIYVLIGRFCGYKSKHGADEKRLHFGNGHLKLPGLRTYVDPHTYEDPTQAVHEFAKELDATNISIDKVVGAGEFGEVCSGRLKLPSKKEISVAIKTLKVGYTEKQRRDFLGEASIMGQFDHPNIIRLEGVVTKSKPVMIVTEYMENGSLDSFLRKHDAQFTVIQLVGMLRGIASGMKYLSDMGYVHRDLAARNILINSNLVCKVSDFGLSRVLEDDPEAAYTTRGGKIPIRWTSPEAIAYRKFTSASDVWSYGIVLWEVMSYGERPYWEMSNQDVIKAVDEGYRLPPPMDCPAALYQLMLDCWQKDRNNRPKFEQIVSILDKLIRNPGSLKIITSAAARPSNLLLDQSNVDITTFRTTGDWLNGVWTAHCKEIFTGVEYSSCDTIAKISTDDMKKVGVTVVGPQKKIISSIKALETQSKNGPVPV
# [2] = target: Ephrin type-A receptor 4 (Homo sapiens) (UniProt P54764); conditions: at 1 µM
# Sequence of Ephrin type-A receptor 4 (Homo sapiens) (P54764 whole entry): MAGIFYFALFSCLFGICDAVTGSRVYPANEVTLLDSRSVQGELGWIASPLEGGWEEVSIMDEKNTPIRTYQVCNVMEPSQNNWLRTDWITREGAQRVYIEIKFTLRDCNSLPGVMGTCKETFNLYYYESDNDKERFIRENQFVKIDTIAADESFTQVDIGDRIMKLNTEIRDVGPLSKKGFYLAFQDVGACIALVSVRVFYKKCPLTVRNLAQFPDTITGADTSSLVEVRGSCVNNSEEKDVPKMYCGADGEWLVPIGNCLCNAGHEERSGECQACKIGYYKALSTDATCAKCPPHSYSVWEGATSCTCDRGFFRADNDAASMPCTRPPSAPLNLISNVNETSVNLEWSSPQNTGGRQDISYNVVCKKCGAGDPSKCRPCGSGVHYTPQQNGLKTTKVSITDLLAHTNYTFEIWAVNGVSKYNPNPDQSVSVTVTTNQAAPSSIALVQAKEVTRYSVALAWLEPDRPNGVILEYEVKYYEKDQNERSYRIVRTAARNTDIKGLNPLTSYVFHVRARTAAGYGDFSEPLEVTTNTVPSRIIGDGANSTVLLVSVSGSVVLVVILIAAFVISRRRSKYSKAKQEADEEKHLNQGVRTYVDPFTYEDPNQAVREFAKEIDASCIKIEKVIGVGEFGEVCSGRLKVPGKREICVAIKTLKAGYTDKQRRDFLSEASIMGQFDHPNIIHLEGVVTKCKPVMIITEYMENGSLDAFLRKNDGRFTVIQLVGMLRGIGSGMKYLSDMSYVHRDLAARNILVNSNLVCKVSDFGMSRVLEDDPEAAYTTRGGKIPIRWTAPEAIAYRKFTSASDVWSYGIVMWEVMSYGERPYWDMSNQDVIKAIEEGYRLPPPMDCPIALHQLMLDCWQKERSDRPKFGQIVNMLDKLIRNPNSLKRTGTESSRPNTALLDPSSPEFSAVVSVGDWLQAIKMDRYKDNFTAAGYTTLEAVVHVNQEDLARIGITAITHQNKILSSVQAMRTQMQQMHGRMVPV
# [3] = target: Ephrin type-A receptor 4 (Homo sapiens) (UniProt P54764); conditions: at 10 µM
# [4] = target: Ephrin type-A receptor 5 (Homo sapiens) (UniProt P54756); conditions: at 1 µM
# Sequence of Ephrin type-A receptor 5 (Homo sapiens) (P54756 whole entry): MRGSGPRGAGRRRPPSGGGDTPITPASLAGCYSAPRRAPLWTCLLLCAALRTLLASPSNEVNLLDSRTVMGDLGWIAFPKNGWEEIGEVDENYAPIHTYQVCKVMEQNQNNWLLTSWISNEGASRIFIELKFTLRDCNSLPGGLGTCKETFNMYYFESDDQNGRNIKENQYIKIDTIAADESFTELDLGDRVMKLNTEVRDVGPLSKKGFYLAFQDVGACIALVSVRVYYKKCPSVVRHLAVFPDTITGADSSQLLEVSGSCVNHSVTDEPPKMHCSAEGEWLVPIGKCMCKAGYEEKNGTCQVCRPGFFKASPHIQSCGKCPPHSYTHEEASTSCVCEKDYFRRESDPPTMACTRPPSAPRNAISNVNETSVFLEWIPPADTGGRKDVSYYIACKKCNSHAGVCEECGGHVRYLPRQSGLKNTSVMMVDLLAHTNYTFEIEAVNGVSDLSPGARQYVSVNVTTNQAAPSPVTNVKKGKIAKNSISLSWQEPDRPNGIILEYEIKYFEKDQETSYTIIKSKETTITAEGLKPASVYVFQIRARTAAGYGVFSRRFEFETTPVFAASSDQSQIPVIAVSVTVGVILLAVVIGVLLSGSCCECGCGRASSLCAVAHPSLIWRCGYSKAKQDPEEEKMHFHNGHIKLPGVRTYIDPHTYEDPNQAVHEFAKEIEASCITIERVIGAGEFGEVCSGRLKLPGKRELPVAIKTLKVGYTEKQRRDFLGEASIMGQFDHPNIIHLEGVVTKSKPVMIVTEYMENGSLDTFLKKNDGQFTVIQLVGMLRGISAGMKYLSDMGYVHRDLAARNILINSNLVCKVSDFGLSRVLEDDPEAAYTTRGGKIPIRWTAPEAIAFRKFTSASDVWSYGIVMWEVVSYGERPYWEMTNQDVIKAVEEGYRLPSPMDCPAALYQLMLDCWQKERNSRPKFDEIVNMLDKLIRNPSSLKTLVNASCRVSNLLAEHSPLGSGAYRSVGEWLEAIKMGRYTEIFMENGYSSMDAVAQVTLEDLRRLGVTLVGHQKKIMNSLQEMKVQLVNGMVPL
# [5] = target: Ephrin type-A receptor 5 (Homo sapiens) (UniProt P54756); conditions: at 10 µM
# [6] = target: T2, Ephrin type-A receptor 8 (Homo sapiens) (UniProt P29322); conditions: at 1 µM
# T2 sequence (whole entry): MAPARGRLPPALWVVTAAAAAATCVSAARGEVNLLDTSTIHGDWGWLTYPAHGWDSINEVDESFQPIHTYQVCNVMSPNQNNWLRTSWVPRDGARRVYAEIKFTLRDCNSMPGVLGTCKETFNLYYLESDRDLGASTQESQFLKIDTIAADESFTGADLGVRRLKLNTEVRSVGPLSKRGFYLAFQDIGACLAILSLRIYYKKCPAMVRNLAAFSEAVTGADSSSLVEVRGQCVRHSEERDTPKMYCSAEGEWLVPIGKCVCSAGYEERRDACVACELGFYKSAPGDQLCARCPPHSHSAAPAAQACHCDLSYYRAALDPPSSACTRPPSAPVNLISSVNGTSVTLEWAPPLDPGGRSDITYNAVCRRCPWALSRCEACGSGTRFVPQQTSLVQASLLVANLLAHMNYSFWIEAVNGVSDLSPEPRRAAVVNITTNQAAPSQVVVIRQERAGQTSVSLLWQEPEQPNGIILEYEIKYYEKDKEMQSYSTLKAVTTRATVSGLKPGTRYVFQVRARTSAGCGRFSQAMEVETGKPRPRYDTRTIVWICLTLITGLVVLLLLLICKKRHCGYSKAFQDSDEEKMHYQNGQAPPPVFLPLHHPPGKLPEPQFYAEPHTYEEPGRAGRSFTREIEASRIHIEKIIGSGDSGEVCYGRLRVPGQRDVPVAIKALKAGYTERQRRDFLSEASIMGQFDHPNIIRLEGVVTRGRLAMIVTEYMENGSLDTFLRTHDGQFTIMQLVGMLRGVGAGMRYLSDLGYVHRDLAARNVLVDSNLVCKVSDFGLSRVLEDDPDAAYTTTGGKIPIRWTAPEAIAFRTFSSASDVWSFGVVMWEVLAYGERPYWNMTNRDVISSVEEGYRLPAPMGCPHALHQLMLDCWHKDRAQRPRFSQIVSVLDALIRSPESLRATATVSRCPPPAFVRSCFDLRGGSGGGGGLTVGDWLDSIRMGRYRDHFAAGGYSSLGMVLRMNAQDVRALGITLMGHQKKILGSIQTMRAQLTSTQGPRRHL
# [7] = target: T2, Ephrin type-A receptor 8 (Homo sapiens); conditions: at 10 µM
# [8] = target: T3, Ephrin type-B receptor 1 (Homo sapiens) (UniProt P54762); conditions: at 1 µM
# T3 sequence (whole entry): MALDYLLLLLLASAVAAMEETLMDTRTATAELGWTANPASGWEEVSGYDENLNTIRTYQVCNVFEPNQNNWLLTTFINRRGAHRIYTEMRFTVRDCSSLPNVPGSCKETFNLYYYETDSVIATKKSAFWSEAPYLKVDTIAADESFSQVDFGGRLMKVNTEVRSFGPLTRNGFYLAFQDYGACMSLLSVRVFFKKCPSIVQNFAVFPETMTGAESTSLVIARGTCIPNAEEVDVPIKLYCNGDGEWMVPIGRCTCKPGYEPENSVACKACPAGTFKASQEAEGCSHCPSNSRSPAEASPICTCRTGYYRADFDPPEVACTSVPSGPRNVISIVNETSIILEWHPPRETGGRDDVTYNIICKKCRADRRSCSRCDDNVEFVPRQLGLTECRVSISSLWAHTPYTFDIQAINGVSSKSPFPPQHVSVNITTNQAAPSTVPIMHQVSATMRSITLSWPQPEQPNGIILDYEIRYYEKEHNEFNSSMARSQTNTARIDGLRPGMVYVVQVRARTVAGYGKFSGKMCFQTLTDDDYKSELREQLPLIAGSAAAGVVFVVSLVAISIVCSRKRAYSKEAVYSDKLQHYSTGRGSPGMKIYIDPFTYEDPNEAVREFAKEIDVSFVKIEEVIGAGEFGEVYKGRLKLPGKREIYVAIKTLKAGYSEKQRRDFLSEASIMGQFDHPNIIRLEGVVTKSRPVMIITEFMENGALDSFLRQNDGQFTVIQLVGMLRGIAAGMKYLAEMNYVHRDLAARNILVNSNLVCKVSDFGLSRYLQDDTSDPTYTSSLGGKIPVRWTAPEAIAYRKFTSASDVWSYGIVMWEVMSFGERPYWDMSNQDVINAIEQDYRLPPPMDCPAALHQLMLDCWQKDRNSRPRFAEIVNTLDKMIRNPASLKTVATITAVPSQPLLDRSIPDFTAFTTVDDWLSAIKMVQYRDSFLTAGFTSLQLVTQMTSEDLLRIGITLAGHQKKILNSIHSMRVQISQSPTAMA
# [9] = target: T3, Ephrin type-B receptor 1 (Homo sapiens); conditions: at 10 µM
# [10] = target: T4, Ephrin type-B receptor 3 (Homo sapiens) (UniProt P54753); conditions: at 1 µM
# T4 sequence (whole entry): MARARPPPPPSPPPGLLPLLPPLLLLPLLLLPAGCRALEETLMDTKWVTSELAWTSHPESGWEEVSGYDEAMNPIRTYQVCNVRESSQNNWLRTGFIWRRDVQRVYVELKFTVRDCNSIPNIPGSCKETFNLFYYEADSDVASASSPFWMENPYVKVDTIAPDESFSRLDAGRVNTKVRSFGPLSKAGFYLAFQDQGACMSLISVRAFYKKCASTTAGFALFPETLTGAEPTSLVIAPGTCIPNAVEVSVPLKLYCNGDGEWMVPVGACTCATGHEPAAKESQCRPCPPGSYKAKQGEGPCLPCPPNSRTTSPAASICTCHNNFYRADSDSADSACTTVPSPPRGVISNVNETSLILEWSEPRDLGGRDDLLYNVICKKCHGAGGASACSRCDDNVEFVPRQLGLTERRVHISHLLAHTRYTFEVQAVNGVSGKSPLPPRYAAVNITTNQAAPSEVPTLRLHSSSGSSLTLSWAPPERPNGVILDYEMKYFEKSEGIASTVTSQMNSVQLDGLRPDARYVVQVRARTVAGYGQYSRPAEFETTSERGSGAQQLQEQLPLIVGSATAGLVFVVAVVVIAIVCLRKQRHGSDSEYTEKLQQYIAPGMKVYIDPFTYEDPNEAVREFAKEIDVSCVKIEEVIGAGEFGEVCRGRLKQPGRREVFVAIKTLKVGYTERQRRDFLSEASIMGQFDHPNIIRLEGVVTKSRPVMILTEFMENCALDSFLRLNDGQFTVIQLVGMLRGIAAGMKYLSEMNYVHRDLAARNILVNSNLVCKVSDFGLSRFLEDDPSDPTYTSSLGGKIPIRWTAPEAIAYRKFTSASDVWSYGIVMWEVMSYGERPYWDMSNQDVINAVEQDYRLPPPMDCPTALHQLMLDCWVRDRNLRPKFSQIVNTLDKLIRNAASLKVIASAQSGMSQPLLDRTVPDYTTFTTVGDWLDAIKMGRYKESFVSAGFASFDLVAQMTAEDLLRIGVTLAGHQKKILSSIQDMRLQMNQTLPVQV
# [11] = target: T4, Ephrin type-B receptor 3 (Homo sapiens); conditions: at 10 µM
# [12] = target: T5, Ephrin type-B receptor 4 (Homo sapiens) (UniProt P54760); conditions: at 1 µM
# T5 sequence (whole entry): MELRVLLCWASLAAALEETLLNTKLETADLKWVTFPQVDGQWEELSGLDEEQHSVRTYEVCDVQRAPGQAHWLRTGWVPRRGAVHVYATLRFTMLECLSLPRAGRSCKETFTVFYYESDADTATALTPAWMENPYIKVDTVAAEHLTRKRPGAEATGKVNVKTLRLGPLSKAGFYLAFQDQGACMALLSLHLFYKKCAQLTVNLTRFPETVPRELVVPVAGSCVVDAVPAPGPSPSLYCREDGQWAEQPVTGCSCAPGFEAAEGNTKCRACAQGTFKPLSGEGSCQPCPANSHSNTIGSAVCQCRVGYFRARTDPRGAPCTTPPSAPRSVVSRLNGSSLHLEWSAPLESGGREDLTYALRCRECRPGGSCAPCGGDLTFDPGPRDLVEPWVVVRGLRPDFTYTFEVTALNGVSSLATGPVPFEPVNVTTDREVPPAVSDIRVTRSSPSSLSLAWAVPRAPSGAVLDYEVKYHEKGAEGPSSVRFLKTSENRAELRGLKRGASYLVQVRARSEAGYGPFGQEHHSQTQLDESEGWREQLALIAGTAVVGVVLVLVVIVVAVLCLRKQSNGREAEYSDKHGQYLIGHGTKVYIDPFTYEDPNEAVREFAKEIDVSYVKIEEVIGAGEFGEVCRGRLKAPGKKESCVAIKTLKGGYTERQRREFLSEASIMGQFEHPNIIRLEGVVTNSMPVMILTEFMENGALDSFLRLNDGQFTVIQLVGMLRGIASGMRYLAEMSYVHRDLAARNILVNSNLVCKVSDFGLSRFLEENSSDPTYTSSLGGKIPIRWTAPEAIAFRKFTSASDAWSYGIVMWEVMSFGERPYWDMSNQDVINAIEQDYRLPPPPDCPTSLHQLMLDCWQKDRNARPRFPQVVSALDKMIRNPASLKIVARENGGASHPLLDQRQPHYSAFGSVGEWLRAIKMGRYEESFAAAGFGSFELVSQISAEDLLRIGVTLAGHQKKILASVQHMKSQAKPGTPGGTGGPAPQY
# [13] = target: T5, Ephrin type-B receptor 4 (Homo sapiens); conditions: at 10 µM
# [14] = target: Receptor tyrosine-protein kinase erbB-4 (Homo sapiens) (UniProt Q15303); conditions: at 1 µM
# Sequence of Receptor tyrosine-protein kinase erbB-4 (Homo sapiens) (Q15303 whole entry): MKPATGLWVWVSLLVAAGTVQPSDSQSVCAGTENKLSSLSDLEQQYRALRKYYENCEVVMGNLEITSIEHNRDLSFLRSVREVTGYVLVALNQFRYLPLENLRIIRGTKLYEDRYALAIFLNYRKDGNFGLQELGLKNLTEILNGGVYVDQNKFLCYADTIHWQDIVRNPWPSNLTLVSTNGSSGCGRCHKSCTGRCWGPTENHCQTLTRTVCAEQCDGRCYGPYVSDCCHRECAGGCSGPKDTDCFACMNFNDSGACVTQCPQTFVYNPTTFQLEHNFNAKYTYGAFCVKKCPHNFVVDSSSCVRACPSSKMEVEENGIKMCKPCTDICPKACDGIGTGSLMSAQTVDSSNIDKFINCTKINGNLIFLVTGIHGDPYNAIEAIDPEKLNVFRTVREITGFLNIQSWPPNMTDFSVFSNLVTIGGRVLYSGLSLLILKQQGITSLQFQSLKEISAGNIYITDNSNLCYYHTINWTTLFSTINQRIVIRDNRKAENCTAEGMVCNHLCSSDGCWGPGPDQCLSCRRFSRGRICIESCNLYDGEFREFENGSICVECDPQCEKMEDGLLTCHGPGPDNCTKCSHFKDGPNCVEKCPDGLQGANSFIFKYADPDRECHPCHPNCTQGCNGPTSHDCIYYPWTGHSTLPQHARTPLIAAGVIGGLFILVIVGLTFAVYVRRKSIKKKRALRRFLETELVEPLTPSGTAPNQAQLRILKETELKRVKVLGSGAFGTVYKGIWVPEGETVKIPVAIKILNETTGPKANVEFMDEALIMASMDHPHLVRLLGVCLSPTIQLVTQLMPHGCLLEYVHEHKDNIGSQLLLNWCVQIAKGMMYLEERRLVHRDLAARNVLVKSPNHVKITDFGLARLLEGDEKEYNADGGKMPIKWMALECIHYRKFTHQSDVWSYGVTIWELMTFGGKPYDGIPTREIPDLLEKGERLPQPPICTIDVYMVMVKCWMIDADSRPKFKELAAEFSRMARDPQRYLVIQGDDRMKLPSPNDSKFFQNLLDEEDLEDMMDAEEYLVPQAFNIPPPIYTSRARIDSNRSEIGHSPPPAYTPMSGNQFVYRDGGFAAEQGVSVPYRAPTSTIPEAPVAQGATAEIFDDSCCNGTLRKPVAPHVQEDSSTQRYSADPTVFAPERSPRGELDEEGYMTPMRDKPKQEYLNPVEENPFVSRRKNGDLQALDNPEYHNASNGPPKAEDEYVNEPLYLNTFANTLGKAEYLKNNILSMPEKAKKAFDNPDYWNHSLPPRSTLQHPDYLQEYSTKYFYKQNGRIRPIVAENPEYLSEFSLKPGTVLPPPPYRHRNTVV
# [15] = target: Receptor tyrosine-protein kinase erbB-4 (Homo sapiens) (UniProt Q15303); conditions: at 10 µM
# [16] = target: Focal adhesion kinase 1 (Homo sapiens) (UniProt Q05397); conditions: at 1 µM
# Sequence of Focal adhesion kinase 1 (Homo sapiens) (Q05397 2-1052 limits assumed): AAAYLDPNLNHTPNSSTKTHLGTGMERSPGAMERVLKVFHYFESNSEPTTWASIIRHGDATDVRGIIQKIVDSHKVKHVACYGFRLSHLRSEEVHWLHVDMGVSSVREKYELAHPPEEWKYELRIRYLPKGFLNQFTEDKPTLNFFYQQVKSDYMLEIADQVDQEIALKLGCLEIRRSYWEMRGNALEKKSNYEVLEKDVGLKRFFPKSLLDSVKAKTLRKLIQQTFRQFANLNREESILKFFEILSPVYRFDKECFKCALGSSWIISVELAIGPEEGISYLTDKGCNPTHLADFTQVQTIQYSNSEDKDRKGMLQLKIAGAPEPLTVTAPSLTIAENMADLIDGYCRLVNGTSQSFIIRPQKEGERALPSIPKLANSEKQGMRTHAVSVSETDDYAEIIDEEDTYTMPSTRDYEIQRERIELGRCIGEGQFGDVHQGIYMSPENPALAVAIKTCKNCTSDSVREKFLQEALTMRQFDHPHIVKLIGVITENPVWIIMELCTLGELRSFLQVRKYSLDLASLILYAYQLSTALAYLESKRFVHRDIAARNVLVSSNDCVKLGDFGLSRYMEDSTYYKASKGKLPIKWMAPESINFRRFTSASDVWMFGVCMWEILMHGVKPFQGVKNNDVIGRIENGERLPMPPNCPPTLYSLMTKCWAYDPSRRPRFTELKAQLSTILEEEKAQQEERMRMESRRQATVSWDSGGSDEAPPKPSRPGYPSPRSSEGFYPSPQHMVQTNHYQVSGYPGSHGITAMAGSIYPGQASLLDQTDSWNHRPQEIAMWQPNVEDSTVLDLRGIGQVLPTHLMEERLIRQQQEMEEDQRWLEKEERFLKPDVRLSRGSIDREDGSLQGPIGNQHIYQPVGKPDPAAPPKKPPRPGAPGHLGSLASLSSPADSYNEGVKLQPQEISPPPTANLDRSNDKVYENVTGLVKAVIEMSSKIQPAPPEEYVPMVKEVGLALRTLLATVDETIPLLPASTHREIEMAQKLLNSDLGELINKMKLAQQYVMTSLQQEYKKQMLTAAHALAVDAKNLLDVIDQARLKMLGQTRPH
smiles,measurement,setting,value
O=C1NC(=O)c2c1c1c3ccccc3[nH]c1n1cncc21,residual activity,[1],83%
same,residual activity,[2],98%
same,residual activity,[3],94%
same,residual activity,[4],105%
same,residual activity,[5],76%
same,residual activity,[6],88%
same,residual activity,[7],93%
same,residual activity,[8],90%
same,residual activity,[9],74%
same,residual activity,[10],121% (inactive)
same,residual activity,[11],97%
same,residual activity,[12],82%
same,residual activity,[13],73%
same,residual activity,[14],87%
same,residual activity,[15],73%
same,residual activity,[16],57%
